TGFb SMAD3 inh: qHTS for Inhibitors of TGF-b | HepG2 CAGA-GFP TGF-b/SMAD3 reporter, GFP fluorescence, 18 h; TGF-beta stimulated, 500 pg/mL final | Potency, µM (doses to about 46.1 µM), actives largely listed as inhibitors | 410,000 tested, 1.2% active; further: nearly all actives have a fitted effect of over 65% in size
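HEPG2 CAGA-GFP reporter cells (1000/well, DMEM with 1% FBS) received compounds, then recombinant TGF-beta at 500 pg/mL final for 18 hours at 37 degrees C. Per-cell GFP summed per well was normalised to unstimulated and stimulated DMSO controls before curve fitting.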
DT40 TDP1 no CPT: qHTS for Inhibitors of human tyrosyl-DNA phosphodiesterase 1 (TDP1): qHTS in cells in absence of CPT. DT40 Tdp1-/- hTDP1 cells, no CPT, ATP luminescence, 48 h. Potency, µM (top dose mostly 46.2 µM), hits mostly inhibitors. 420,000 tested, 15% active. AID 686978, 2013; further: nearly all actives have a fitted effect of over 55% in size
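DT40 Tdp1-/-;hTDP1 cells, no CPT (DMSO vehicle only), 400 cells/well; compounds pin-transferred; ≥48 hr, 37 °C; CellTiter-Glo 30 min RT dark, luminescence read.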
TDP1 cell CPT: qHTS for Inhibitors of human tyrosyl-DNA phosphodiesterase 1 (TDP1): qHTS in cells in presence of CPT; chicken DT40 Tdp1-/-;hTDP1 cells + 20 nM CPT, ATP luminescence, 48 h; Potency, µM (highest dose often 46.2 µM), usual class: inhibitors; 420,000 tested, 12% active; further: nearly all actives have a fitted effect of over 55% in size
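Chicken DT40 Tdp1-/- cells stably complemented with human TDP1 were seeded at 400 cells/well in medium containing 20 nM camptothecin, exposed to pin-transferred compounds, and grown at 37 °C for at least 48 hr. Viability was read as ATP luminescence.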
HepG2 tox-1: qHTS for Inhibitors of TGF-b: Cytotox Counterscreen; HepG2 CAGA-GFP viability, ATP luminescence, 18 h; Potency, µM (top dose mostly 46.1 µM), actives largely listed as cytotoxic; 410,000 tested, 0.76% active; AID 588856, 2011
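HepG2 CAGA-GFP cells (1000/well, DMEM with 1% FBS) received compound, then TGF-beta at 500 pg/mL final, and were incubated 18 hours at 37 degrees C. Viability was read by CellTiter-Glo luminescence. Media-only wells were set as complete cell-killing and DMSO as no toxicity.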
ATXN viability: Viability Counterscreen for Primary qHTS for Inhibitors of ATXN expression; S2 cells (HEK-293 line with an ATXN2-luciferase reporter) viability, CellTiter-Fluor protease fluorescence, 24 h; Potency, µM (titrated, usually from 56.7 µM), hits mostly cytotoxic; 400,000 tested, 0.49% active; AID 651635, 2014; further: nearly all actives have a fitted effect of over 40% in size
ATXN2 expr inh: Primary qHTS for Inhibitors of ATXN expression; HEK-293 ATXN2-luciferase reporter, luminescence, 24 h; Potency, µM (doses to about 57 µM), usual class: inhibitors; 360,000 tested, 0.72% active; AID 1745845, 2022; further: nearly all actives have a fitted effect of over 55% in size
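ATXN2-luciferase reporter cells (luciferase flanked by upstream and downstream ATXN2 gene portions) were treated 24 h at 37 °C with compounds at up to 57 uM. SteadyGlo luminescence gave expression; GF-AFC fluorescence gave viability.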
TGFb confirm: qHTS for Inhibitors of TGF-b: Confirmation of Cherry Picks; shares compounds with TGFb SMAD3 inh; HepG2 CAGA-GFP TGF-b reporter, GFP fluorescence, 18 h; cells stimulated with TGF-beta, 500 pg/mL; Potency, µM (series often up to 46.1 µM), actives largely listed as inhibitors; 1,600 tested, 63% active; AID 720534, 2013; further: nearly all actives have a fitted effect of over 65% in size
HepG2 tox-2: qHTS for Inhibitors of TGF-b: Cytotox Counterscreen for Cherry Picks; shares compounds with TGFb SMAD3 inh; HepG2 CAGA-GFP viability, ATP luminescence, 18 h; cells stimulated with TGF-beta, 500 pg/mL; Potency, µM (titrated, usually from 46.1 µM), usual class: inhibitors; 1,600 tested, 27% active; AID 720535, 2013; further: nearly all actives have a fitted effect of over 70% in size
CCL64 TGFb inh: qHTS for Inhibitors of TGF-b: CCL64 Cells Orthogonal Assay for Cherry Picks; shares compounds with TGFb SMAD3 inh; CCL64 CAGA-GFP reporter, TGF-b stimulated, GFP fluorescence, 18 h; Potency, µM (highest dose often 46.1 µM), most hits filed as inhibitors; 1,600 tested, 41% active; further: nearly all actives have a fitted effect of over 65% in size
TGFb COP inh: qHTS for Inhibitors of TGF-b: Hit Validation in HepG2 Cells using COP promoter | shares compounds with TGFb SMAD3 inh | HepG2 COP-GFP TGF-b reporter, GFP fluorescence, 18 h; cells stimulated by added recombinant TGF-beta | Potency, µM (doses to about 46.1 µM), hits mostly inhibitors | 1,600 tested, 3% active; further: nearly all actives have a fitted effect of over 70% in size
Each line names hits and unclear results; the compound was inactive in the other large screens (follow-up assays come after a bar, where shown). Most compounds without a hit are left out; they make up all but 17% or so of the library. The call rests on the fitted dose curve; in most records, active means well fitted curve in the direction sought with a large enough effect; inconclusive means small, poorly fitted or top-dose-only effect, or another doubt; inactive means no such curve, though single readings can be large; an effect the other way counts as inactive or inconclusive.

O=C(Nc1nc2ccc(F)cc2s1)c1ccc([N+](=O)[O-])o1	TGFb SMAD3 inh 5.62µM, DT40 TDP1 no CPT 7.31µM, TDP1 cell CPT 6.51µM, ATXN viability inconclusive (no result: ATXN2 expr inh) | TGFb confirm 4.61µM | HepG2 tox-2 9.2µM | CCL64 TGFb inh inconclusive | TGFb COP inh inactive
Oc1ccc(C[C@H]2CNC(=S)N2CC2CCCN2C[C@H](Cc2ccc(O)cc2)N2C[C@H](Cc3ccccc3)N(CC3CCCCCC3)C2=S)cc1 (some centres undefined)	TGFb SMAD3 inh 7.94µM, DT40 TDP1 no CPT 4.11µM, TDP1 cell CPT 10.3µM | TGFb confirm 6.51µM | HepG2 tox-2 inactive | CCL64 TGFb inh 10.3µM | TGFb COP inh inactive
Cc1ccc(C)c(N2CCN(C(=O)CCCCCn3c(=O)[nH]c4ccccc4c3=O)CC2)c1	DT40 TDP1 no CPT inconclusive, TDP1 cell CPT inconclusive (no result: ATXN viability, ATXN2 expr inh)
C/C(=N\NC(=O)C(c1ccncc1)N1CCOCC1)c1ccc(Br)cc1 (centres undefined)	none
COC(=O)c1ccc(NC(=O)C(=O)N2CCN(C(=S)NCCc3ccccc3)CC2)cc1	DT40 TDP1 no CPT inconclusive, TDP1 cell CPT inconclusive
O=C(Nc1cccc(NC(=O)c2ccccc2Cl)c1)c1ccc([N+](=O)[O-])o1	TGFb SMAD3 inh 3.55µM, DT40 TDP1 no CPT 5.8µM, TDP1 cell CPT 8.2µM, ATXN viability inconclusive, ATXN2 expr inh inconclusive | TGFb confirm 1.3µM | HepG2 tox-2 6.51µM | CCL64 TGFb inh 8.2µM | TGFb COP inh inconclusive
CC(Sc1nnc(Cn2c(=O)sc3ccccc32)n1C)c1ccccc1 (centres undefined)	TDP1 cell CPT inconclusive
CCc1noc(C)c1C(=O)Nc1nc(-c2ccc(Cl)cc2Cl)cs1	TGFb SMAD3 inh 11.2µM, DT40 TDP1 no CPT 18.4µM, TDP1 cell CPT 18.4µM, ATXN viability inconclusive | TGFb confirm 14.6µM | HepG2 tox-2 14.6µM | CCL64 TGFb inh inconclusive | TGFb COP inh inactive
CCc1ccc(NC(=O)CSc2nc3ccccc3c(=O)n2CCNC(C)=O)cc1	none
O=C(CSc1nc2ccccc2c(=O)[nH]1)c1ccc(O)c(O)c1	none
CCC(=O)N1CCc2cc(S(=O)(=O)NC(CC(C)C)C(=O)NCc3ccc(C)cc3)ccc21 (centres undefined)	TDP1 cell CPT inconclusive
O=C1CCC(=O)N1CO	none (no result: TGFb SMAD3 inh, HepG2 tox-1, ATXN viability, ATXN2 expr inh)
COc1cccc(CNC(=O)Cn2ccc3cc(S(=O)(=O)N4CCCCCC4)ccc32)c1	DT40 TDP1 no CPT inconclusive
CCOC(=O)c1sc(N2C(=O)C(O)=C(C(=O)c3ccc(C)o3)C2c2cccc([N+](=O)[O-])c2)nc1C (centres undefined)	DT40 TDP1 no CPT inconclusive
O=[N+]([O-])c1ccc(C2NS(=O)(=O)N=C3CCCCCN32)cc1 (centres undefined)	DT40 TDP1 no CPT inconclusive (no result: ATXN viability, ATXN2 expr inh)
CC(C)(C)OC(=O)C[C@@H]1C/C=C\C[C@H](CC(=O)N(CCO)Cc2ccccc2)C(=O)NC[C@H](c2ccccc2)OC1=O	DT40 TDP1 no CPT inconclusive, TDP1 cell CPT inconclusive
CCOC(=O)c1[nH]c2c(c1C)C(=O)CC(c1ccc(OC)c(OC)c1)C2 (centres undefined)	ATXN viability inconclusive
COC(=O)c1ccccc1NC(=O)CSc1nnc(Cc2ccc(Cl)cc2)o1	DT40 TDP1 no CPT inconclusive
O=C(Oc1ccc(Cl)c2cccnc12)N1CCCCC1	ATXN viability inconclusive
O=[N+]([O-])c1ccc2nc(NS(=O)(=O)c3ccccc3[N+](=O)[O-])sc2c1	none
CCCCCCCN(c1ccccc1)[C@@H]1C[C@H]2CCCC(=O)N3CC[C@@H](C1)[C@@H]23	TGFb SMAD3 inh 10µM, DT40 TDP1 no CPT 10.3µM, TDP1 cell CPT 11.6µM, HepG2 tox-1 11.2µM, ATXN2 expr inh inconclusive (no result: ATXN viability) | TGFb confirm inconclusive | HepG2 tox-2 inconclusive | CCL64 TGFb inh 20.6µM | TGFb COP inh 20.6µM
O=[N+]([O-])c1ccc(N2CCN(S(=O)(=O)c3ccccc3)CC2)c2cccnc12	DT40 TDP1 no CPT inconclusive, TDP1 cell CPT inconclusive
CC[C@]12c3[nH]c4ccc(Cl)cc4c3CCN1C(=O)[C@@H](CC(=O)NC/C=C(\C)CCC=C(C)C)C[C@@H]2C(=O)N1CCN(C(=O)C2CC2)CC1	TGFb SMAD3 inh 10µM, DT40 TDP1 no CPT 20.6µM, TDP1 cell CPT inconclusive, ATXN2 expr inh inconclusive (no result: ATXN viability) | TGFb confirm inconclusive | HepG2 tox-2 inconclusive | CCL64 TGFb inh 20.6µM | TGFb COP inh inactive
CCc1nc2ccc(C(=O)NCCOc3ccc(OC)cc3)cn2c1N(C)C(=O)COc1ccccc1	TDP1 cell CPT inconclusive
Cc1ccc(Nc2nc(NCc3cccs3)nc3ccsc23)c(C)c1	TGFb SMAD3 inh 12.6µM, DT40 TDP1 no CPT 9.2µM, TDP1 cell CPT 23.1µM, ATXN viability inconclusive, ATXN2 expr inh inconclusive | TGFb confirm 6.51µM | HepG2 tox-2 inconclusive | CCL64 TGFb inh inconclusive | TGFb COP inh inactive
Oc1ccc(C[C@H]2CNC(=S)N2CC2CCCN2C[C@H](Cc2ccc(O)cc2)N2C[C@H](Cc3ccccc3)N(CC3CCCCC3)C2=S)cc1 (some centres undefined)	TGFb SMAD3 inh 7.94µM, DT40 TDP1 no CPT 16.4µM, TDP1 cell CPT 16.4µM, ATXN viability inconclusive, ATXN2 expr inh inconclusive | TGFb confirm 6.51µM | HepG2 tox-2 inconclusive | CCL64 TGFb inh inconclusive | TGFb COP inh inactive
CC(C)(C)OC(=O)[C@H](Cc1ccccc1)NC(=O)c1[nH]cnc1C(=O)Nc1cccc(Cl)c1	TGFb SMAD3 inh 10µM, DT40 TDP1 no CPT inconclusive, TDP1 cell CPT inconclusive, ATXN viability 32µM, ATXN2 expr inh inconclusive | TGFb confirm 21µM | HepG2 tox-2 18µM | CCL64 TGFb inh inconclusive | TGFb COP inh inactive
